Here are results for six compounds from PubChem BioAssay.

Activity calls are given as the source filed them.

Assay [1] is described as follows: small molecules captured by biotinylated probe aFSTL3 – biochemical, small-molecule microarray, fluorescence 635/667, stem cell growth factor project, primary screen (AID 1064).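 Further: measures binding of the biotinylated anti-FSTL3 antibody to printed compounds.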 Conditions: higher = more signal.
Assay [2] is described as follows: binders from COS7 lysate, DM2A8 probe, primary screen, torsin A project, cell lysate, small-molecule microarray, fluorescence 635/667 (AID 1065). To be noted: higher = more signal, COS7 lysate expressing mutant human TOR1A.
Assay [3] in a line: small molecules captured by biotinylated probe aFGF2 – biochemical, small-molecule microarray, fluorescence 635/667, stem cell growth factor project, primary screen (AID 1067).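 Further: measures binding of biotinylated aFGF2 protein to printed compounds on slides; z-score merges feature fluorescence and signal-to-noise across triplicate slides.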 Conditions: higher = more signal.
Assay [4] can be described thus: small molecules captured by biotinylated probe aFGF10 – biochemical, small-molecule microarray, fluorescence 635/667, stem cell growth factor project, primary screen (AID 1071).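 Further: score merges 667 nm spot intensity and signal to noise from triplicate slides.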 Conditions: higher = more signal.
Assay [5] concerns the target Neurogenic locus notch homolog protein 2 (Homo sapiens) (UniProt Q04721). In words: small molecules binding Notch2 protein – biochemical, small-molecule microarray, 635 nm fluorescence, stem cell growth factors, primary screen (AID 1073). To be noted: higher = more signal.
Assay [6] concerns the target Pro-neuregulin-1, membrane-bound isoform (Homo sapiens) (UniProt Q02297). In words: small molecules binding neuregulin-1 protein – biochemical, small-molecule microarray, fluorescence 635/667, psychiatric disease protein project, primary screen (AID 1075).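 Further: score combines 667 nm spot fluorescence with signal to noise.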 Conditions: NRG1 binding, 635 nm fluorescence, higher = more signal.
Assay [7] concerns Neuregulin-1 EGF-like domain. In words: small molecules binding NRG1 EGF domain – biochemical, small-molecule microarray, 635 nm fluorescence, primary screen (AID 1081).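 Further: binding of the protein to compounds printed on small-molecule microarray slides.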 Conditions: higher = more signal.
Assay [8] is described as follows: FRG1 expression reporter modulators in myotubes – cell-based, C2C12 myotubes, firefly/Renilla luciferase, luminescence, FRG1 inhibition for FSHD, primary screen (AID 1084). To be noted: FRG1 promoter luciferase, higher = more signal, called active from +8 up or from −8 down.
A short description of assay [9]: small molecules captured by biotinylated probe aFST – biochemical, small-molecule microarray, fluorescence 635/667, stem cell growth factor project, primary screen (AID 1086).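 Further: score merges 667 nm fluorescence with signal-to-noise of each printed compound spot.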 Conditions: higher = more signal.
The nature of assay [10]: binders of probe aHhip on microarray, primary screen, stem cell growth factor project, biochemical, small-molecule microarray, fluorescence 635/667 (AID 1087).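 Further: score merges spot fluorescence at 667nm with spot signal to noise ratio.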 To be noted: higher = more signal.
For assay [11], the system named is PRMT1 (protein arginine N-methyltransferase 1). In words: small molecules binding arginine methyltransferase PRMT1 – biochemical, small-molecule microarray, 635 nm fluorescence, primary screen (AID 1088).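 Further: binding of Prmt1 protein to compounds spotted on small-molecule microarray slides.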 Conditions: higher = more signal.
Assay [12] is described as follows: growth effects on S. cerevisiae YJM789 – YJM789 clinical isolate, OD600, 24 h, basal, primary screen (AID 1089).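 Further: growth of clinical yeast isolate S. cerevisiae YJM 789 seeded 1000 cells per well; test concentration not given here.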 Conditions: higher = more signal, called active from +8 up or from −8 down.
Assay [13] in a line: S. pombe growth modifiers, basal conditions – strain 972, OD600, 24 h, no modulator, primary screen (AID 1090).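 Further: basal condition with compound alone and no growth modifier present; test concentration not given here.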 To be noted: S. pombe 972 growth, higher = more signal, called active from +8 up or from −8 down.
A short description of assay [14]: budding yeast growth modifiers under rapamycin – strain BY4716, OD600, 96 h, primary screen (AID 1091). Further: test concentration not given here. Conditions: S. cerevisiae BY4716 + rapamycin, higher = more signal, called active from +8 up or from −8 down.
Assay [15] concerns the target Torsin-1A-interacting protein 2 (Homo sapiens) (UniProt Q8NFQ8). The experiment in a line: small molecules binding lysate-expressed LULL1 – cell lysate, human LULL1 lysate, 635/667 nm fluorescence, primary screen (AID 1092).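 Further: score merges per-feature 667 nm fluorescence with signal-to-noise.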 To be noted: small-molecule microarray, hLULL1 lysate binding, 635 nm fluorescence; higher = more signal.
Assay [16] is described as follows: optical density change of DRC41 E. coli – strain DRC41, OD650, 24 h, E. coli filamentation project, primary screen (AID 1093).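 Further: MC1000 strain lacking acrAB efflux and sulA so SOS filamentation is blocked; test concentration not given here.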 To be noted: E. coli DRC41 growth, higher = more signal, called active from +8 up or from −8 down.
Assay [17] in a line: probe aLefty2 binding to arrayed compounds – biochemical, biotinylated probe, 635/667 nm fluorescence, primary screen (AID 1094).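 Further: score merges spot fluorescence near 667 nm with spot signal-to-noise ratio.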 Conditions: small-molecule microarray, higher = more signal.
In assay [18] the test system is Noggin (protein binding on small-molecule microarray). In words: small molecules binding Noggin protein – biochemical, 635/667 nm fluorescence, primary screen (AID 1095).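 Further: score merges 667 nm feature fluorescence with signal to noise over triplicate slides.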 To be noted: 635 nm fluorescence, higher = more signal.
In assay [19] the target is Neurogenic locus notch homolog protein 3 (Homo sapiens) (UniProt Q9UM47). In words: small molecules binding NOTCH3 protein – biochemical, 635/667 nm fluorescence, primary screen (AID 1096). To be noted: small-molecule microarray, 635 nm fluorescence, higher = more signal.
Assay [20] can be described thus: probe aEGFR binding to arrayed compounds – biochemical, biotinylated probe, 635/667 nm fluorescence, primary screen (AID 1097).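 Further: probe is a biotinylated anti-EGFR antibody binding compounds printed on slides; score combines fluorescence near 667 nm and signal to noise of each spot.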 Conditions: small-molecule microarray, higher = more signal.

Chain of Neurogenic locus notch homolog protein 2 (Homo sapiens) (Q04721 whole entry, looked up, canonical isoform): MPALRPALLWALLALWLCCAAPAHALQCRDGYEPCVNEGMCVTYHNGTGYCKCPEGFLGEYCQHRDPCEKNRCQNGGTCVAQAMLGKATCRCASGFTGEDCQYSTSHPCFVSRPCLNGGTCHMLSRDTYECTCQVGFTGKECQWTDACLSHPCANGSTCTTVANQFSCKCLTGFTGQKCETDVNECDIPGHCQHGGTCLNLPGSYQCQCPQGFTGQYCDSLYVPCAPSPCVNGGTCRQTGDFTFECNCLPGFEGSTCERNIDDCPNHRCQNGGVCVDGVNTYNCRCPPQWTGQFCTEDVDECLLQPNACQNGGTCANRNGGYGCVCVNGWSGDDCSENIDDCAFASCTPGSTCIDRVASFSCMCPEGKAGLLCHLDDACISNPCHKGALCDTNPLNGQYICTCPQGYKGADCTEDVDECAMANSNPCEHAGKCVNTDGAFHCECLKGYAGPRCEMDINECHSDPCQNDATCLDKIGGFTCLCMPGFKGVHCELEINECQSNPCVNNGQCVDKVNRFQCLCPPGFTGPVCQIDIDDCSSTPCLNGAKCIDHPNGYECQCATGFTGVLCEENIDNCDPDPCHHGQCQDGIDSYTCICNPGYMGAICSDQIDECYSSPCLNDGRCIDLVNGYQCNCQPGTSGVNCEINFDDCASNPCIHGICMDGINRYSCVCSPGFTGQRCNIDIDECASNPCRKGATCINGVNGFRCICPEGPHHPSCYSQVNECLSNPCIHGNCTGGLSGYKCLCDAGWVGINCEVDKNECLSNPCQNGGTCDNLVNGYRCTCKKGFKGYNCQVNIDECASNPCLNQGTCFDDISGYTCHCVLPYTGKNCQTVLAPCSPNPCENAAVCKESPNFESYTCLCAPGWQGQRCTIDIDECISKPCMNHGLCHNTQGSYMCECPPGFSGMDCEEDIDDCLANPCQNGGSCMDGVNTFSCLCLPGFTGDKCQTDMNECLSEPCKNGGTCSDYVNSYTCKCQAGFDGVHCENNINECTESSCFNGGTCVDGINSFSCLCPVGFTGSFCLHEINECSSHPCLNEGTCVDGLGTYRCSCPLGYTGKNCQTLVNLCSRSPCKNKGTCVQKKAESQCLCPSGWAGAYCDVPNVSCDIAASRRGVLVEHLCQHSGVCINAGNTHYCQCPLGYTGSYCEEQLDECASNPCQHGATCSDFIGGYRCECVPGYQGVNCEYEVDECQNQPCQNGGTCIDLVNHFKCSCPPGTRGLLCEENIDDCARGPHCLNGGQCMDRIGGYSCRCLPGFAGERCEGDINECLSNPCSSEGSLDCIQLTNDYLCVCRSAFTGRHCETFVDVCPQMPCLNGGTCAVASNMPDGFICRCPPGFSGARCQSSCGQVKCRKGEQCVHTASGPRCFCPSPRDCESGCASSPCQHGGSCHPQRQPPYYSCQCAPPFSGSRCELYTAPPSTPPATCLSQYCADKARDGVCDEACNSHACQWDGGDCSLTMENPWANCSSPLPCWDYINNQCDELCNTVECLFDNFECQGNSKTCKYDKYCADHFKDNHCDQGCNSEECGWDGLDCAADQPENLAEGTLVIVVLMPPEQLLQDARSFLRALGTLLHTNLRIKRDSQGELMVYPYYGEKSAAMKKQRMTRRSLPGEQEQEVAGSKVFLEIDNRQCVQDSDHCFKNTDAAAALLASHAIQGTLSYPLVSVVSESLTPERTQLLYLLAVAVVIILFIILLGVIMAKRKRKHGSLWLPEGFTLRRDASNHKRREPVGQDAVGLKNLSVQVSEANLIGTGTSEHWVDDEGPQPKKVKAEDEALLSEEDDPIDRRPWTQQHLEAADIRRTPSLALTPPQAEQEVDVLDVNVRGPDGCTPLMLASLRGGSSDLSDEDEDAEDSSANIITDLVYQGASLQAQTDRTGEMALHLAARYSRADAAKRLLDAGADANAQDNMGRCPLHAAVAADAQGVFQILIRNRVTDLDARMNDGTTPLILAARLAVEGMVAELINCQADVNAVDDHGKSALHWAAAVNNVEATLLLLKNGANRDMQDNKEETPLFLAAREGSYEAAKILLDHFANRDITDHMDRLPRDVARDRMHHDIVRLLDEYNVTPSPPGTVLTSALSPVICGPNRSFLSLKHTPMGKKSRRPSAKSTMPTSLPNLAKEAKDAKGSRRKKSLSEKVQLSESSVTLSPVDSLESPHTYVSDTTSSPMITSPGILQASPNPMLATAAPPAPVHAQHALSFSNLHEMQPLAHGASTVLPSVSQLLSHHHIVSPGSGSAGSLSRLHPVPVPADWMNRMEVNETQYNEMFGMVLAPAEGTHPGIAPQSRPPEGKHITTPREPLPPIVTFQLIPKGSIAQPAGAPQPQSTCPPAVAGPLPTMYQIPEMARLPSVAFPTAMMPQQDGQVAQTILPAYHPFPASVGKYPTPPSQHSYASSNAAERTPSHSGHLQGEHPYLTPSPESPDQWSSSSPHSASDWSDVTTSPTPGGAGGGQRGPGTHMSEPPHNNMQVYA
Chain of Pro-neuregulin-1, membrane-bound isoform (Homo sapiens) (Q02297 whole entry, looked up, the tested form may be a part, canonical isoform): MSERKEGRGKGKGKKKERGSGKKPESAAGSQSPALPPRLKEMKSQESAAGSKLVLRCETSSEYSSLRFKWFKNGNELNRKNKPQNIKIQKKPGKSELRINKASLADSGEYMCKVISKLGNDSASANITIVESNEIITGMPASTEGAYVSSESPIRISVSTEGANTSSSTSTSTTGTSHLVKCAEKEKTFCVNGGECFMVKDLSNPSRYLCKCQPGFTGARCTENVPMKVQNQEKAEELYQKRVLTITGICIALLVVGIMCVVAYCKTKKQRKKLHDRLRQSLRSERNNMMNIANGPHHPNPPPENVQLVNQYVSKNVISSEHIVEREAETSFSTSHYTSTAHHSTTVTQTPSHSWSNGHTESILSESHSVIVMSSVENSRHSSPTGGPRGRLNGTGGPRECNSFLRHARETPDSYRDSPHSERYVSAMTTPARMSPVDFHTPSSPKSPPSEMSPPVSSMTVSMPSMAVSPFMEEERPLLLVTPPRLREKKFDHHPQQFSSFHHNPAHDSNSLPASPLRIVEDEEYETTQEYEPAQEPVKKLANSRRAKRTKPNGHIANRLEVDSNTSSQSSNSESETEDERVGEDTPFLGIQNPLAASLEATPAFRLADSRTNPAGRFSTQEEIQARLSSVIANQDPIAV
Chain of Torsin-1A-interacting protein 2 (Homo sapiens) (Q8NFQ8 whole entry, looked up): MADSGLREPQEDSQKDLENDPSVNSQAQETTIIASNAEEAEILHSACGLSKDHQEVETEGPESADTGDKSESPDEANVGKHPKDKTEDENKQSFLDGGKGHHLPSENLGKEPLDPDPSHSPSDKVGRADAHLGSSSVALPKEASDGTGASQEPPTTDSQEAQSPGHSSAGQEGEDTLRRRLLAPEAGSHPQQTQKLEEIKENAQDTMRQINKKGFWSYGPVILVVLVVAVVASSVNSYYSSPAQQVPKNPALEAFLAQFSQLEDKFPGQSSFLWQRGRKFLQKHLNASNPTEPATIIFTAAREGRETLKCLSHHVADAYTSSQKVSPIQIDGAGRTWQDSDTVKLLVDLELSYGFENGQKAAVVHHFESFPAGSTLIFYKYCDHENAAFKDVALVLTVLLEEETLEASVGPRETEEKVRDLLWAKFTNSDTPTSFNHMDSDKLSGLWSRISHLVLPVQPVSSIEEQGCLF

Consider `COCCOC(=O)N1C(=O)[C@@]2(c3cc(C#CC4=CCCCC4)ccc31)[C@H](C(=O)N1CCN(c3ncccn3)CC1)[C@H]1C(=O)O[C@H](c3ccccc3)[C@H](c3ccccc3)N1[C@@H]2c1ccccc1OCCO`, for which the composite z-score is -0.285 in [1]; 0.943 in assay [2]; 0.0346 in assay [3]; 0.616 in assay [4]; 0.793 in [5]; 0.591 in assay [6]. For the same compound, the composite z-score in [7] was 1.15; in [9] it was 0.636; in [10], -0.0237; in assay [11], 1.53; in assay [15] it was 2.75; in assay [17], -0.0687. In addition, the composite z-score in assay [18] is 1.14; in assay [19], 1.04; in [20], -0.0749. Moreover, the z-score is 1.45 (inactive) in assay [8]; 1.3 (inactive) in [12]; 0.683 (inactive) in assay [13]; 4.42 (inactive) in assay [14]; 1.96 (inactive) in assay [16].

As to `C=CCC(OC(C)=O)[C@@H]1[C@@H](N(Cc2ccc(-c3ccccc3)cc2)C(=O)c2ccc(C)cc2)c2cc(OCCCO)ccc2N1C(=O)c1ccc2ccccc2c1` (stereo not given in full), the composite z-score in assay [1] is -0.233; in [2], 0.0822; in [3], -0.116; in [4] it was -0.148; in [5], -0.168; in assay [6], -0.138. In addition, the composite z-score is -0.405 in [7]; 0.482 in assay [9]; -0.0427 in [10]; 0.0718 in assay [11]; 0.327 in assay [15]; -0.173 in assay [17]. The composite z-score is 0.166 in [18], 0.305 in assay [19] and -0.139 in assay [20]. The z-score is -2.01 (inactive) in [8]; -2.33 (inactive) in [12]; -0.326 (inactive) in assay [13]; -0.693 (inactive) in assay [14]; 1.34 (inactive) in assay [16].

With `CC(C)(C)OC(=O)CC[C@]1(C(=O)N2CCOCC2)N=C(c2ccc(OCCCO)cc2)O[C@H]1c1ccccc1CN=[N+]=[N-]`, the composite z-score was 0.912 in [1]; 1.03 in assay [2]; -0.0296 in [3]; 0.286 in [4]; 0.684 in [5]; 1.26 in assay [6]. Further, the composite z-score in assay [7] was 1.5; in assay [9], 0.474; in [10], 0.113; in assay [11], 1.55; in assay [15] it was 3.32; in [17] it was -0.127. Also, the composite z-score in [18] was 1.79; in assay [19] it was 0.725; in [20], -0.044. Further, the z-score is 1.57 (inactive) in assay [8]; -0.673 (inactive) in [12]; 0.306 (inactive) in assay [13]; -0.611 (inactive) in assay [14]; -0.798 (inactive) in assay [16].

On to `CO[C@H]1O[C@H](CO)[C@@H](OC(=O)Nc2ccc(C(F)(F)F)cc2)[C@H](OC(=O)Nc2ccccc2-c2ccccc2)[C@H]1OC(=O)Nc1ccccc1-c1ccccc1`, for which the composite z-score in assay [1] is -0.288; in assay [2] it was 1.16; in assay [3] it was 0.0276; in assay [4] it was 0.988; in assay [5], 1.04; in assay [6], 0.802. The composite z-score in assay [7] was 1.36; in [9], 0.997; in assay [10] it was -0.0645; in assay [11], 1.54; in assay [15], 3.29; in [17] it was 0.0079. The composite z-score in [18] was 1.21; in assay [19], 1.06; in assay [20] it was 0.0108. Also, the z-score in assay [8] was 2.53 (inactive); in [12], 1.32 (inactive); in assay [13] it was 2.36 (inactive); in assay [14], 29.9 (active); in assay [16], 0.0918 (inactive).

`Cc1ccc(S[C@]2(C(=O)NCC(F)(F)F)CC(=O)N(C3CCCCC3)[C@@H]2c2ccc(CO)cc2)cc1`: the composite z-score in assay [1] is 0.169; in [2] it was 0.148; in [3] it was -0.129; in assay [4], 0.116; in assay [5] it was -0.426; in assay [6], 1.66. Further, the composite z-score is 0.631 in assay [7]; 0.387 in assay [9]; -0.271 in [10]; 1.28 in assay [11]; 2.9 in assay [15]; 0.0078 in assay [17]. Besides, the values for the composite z-score in [18], in assay [19] and in assay [20] were -0.461, -0.107 and -0.194, respectively. The z-score is -2.21 (inactive) in assay [8]; 0.565 (inactive) in assay [12]; -0.211 (inactive) in assay [13]; -0.0121 (inactive) in [14]; 0.471 (inactive) in [16].

Consider `COc1cc(OC)c(C(O)C2C=CC3C(=O)N(c4ccccc4)C(=O)C3N2Nc2ccccc2F)cc1Br` (stereo not given), for which the composite z-score in assay [1] stood at 0.0776; in assay [2] it was 0.948; in [3], 0.0619; in assay [4], 0.61; in [5], 1.44; in assay [6], 1.74. Further, the composite z-score was 1.25 in [7]; 1.53 in assay [9]; -0.0088 in assay [10]; 1.58 in assay [11]; 3.44 in assay [15]; 0.0235 in [17]. For the same compound, the composite z-score is 0.662 in assay [18], 1.03 in [19] and -0.0531 in assay [20]. The z-score in [8] was 0.0172 (inactive); in [12], 0.0228 (inactive); in [13], 1.77 (inactive); in assay [14], 0.511 (inactive); in assay [16], -1.36 (inactive).
